# Source: PubChem
# TDP1 cell noCPT: qHTS for Inhibitors of human tyrosyl-DNA phosphodiesterase 1 (TDP1): qHTS in cells in absence of CPT. DT40 Tdp1-/- hTDP1 cells, no CPT, ATP luminescence, 48 h. Potency, µM (series often up to 46.2 µM), usual class: inhibitors. 15% of 420,000 active. AID 686978, 2013; note: nearly all actives have a fitted effect of over 55% in size
#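 Readout: luminescence from CellTiter-Glo after 30 min in the dark at RT. Cells: DT40 Tdp1-/- with stable hTDP1, 400/well. Exposure: compounds alone, ≥48 hr, 37 °C.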
# VP16 counter: inhibits Gal4-VP16 luciferase reporter, ROR gamma counter-screen; Drosophila S2 Gal4-VP16 UAS-luciferase, luminescence, 20 h; Potency, µM (top dose mostly 53.6 µM), usual class: inhibitors; 3.5% of 310,000 active;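 note: Gal4-VP16 expression switched on by copper sulfate through the metallothionein promoter; nearly all actives have a fitted effect of over 50% in size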
# ELG1 DNA repair: ELG1-dependent DNA repair inhibition. Potency, µM (series often up to 46.1 µM), actives largely listed as inhibitors. AID 504467. 2.3% of 330,000 active. HEK293T ELG1-luciferase reporter, luminescence, 16 h; DNA damage induced by 5-fluorouridine; note: nearly all actives have a fitted effect of over 55% in size
#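 Reporter activity after DNA damage by 5-fluorouridine is monitored. Compound-treated cells incubate 16 hr at 37 °C, then ONE-Glo is added for 30 min before luminescence reading.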
# TDP1 cell CPT: growth inhibition of DT40 Tdp1-/-;hTDP1 cells with camptothecin (screen for TDP1 inhibitors); Potency, µM (highest dose often 46.2 µM), most hits filed as inhibitors; 12% of 420,000 active; chicken DT40 Tdp1-/-;hTDP1 cells + 20 nM CPT, ATP luminescence, 48 h; note: nearly all actives have a fitted effect of over 55% in size
#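 Cell growth measured by CellTiter-Glo luminescence after a minimum 48 h, 37 C compound exposure with 20 nM CPT in Tdp1-knockout DT40 cells stably expressing hTDP1, seeded 400/well; qHTS titration format.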
# RORgamma inh: blocks mouse ROR gamma transcriptional activity; Drosophila S2 Gal4-RORgamma UAS-luciferase reporter, 20 h; Potency, µM (doses to about 53.6 µM), most hits filed as inhibitors; 5.4% of 310,000 active; AID 2551; note: nearly all actives have a fitted effect of over 60% in size
# Target sequence (P51450 whole entry, looked up, the tested form may be a part): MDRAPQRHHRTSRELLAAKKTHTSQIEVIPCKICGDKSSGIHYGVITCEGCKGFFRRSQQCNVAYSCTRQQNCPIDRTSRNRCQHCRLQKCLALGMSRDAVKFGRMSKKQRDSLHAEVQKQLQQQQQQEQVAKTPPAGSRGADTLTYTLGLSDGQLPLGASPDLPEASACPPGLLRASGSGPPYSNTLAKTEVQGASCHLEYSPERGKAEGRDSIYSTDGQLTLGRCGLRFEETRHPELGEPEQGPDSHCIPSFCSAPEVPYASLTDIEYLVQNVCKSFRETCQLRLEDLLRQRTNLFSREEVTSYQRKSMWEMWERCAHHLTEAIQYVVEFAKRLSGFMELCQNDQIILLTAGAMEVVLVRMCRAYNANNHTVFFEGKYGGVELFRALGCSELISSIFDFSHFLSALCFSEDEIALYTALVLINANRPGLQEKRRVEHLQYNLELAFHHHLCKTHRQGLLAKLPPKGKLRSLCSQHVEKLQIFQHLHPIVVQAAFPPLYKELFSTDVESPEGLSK
#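 Stably transfected Drosophila Schneider cells are the test system, with ROR gamma fused to Gal4 and luciferase under UAS control; luminescence is read after 20 hr of 700 uM copper sulfate induction at ambient temperature.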
# IL-1B inflam inh: blocks inflammasome-driven IL-1 beta release. THP-1 LPS/ATP IL-1B secretion, AlphaLISA, 16 h; active compounds read low. activity change, % at 57.5 µM. 4.7% of 360,000 active; in the data active = activity change below about -50%; inconclusive = mostly about -30% to -49%
#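 THP-1 cells pretreated 1 hr with compounds (up to 57.5 uM final), then stimulated with LPS (250 ng/mL final) plus ATP (1.25 mM final); secreted IL-1B measured by AlphaLISA after 16 hr, decreased signal indicating inhibition.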
# Hits are given with their value; i = inactive; ? = inconclusive; nt = no result shown; [ ] = another dose, or the depositor's remark. In the library only some 21% were active in any assay of this set; here they are far more common. Unless noted, calls come from the whole dose curve; as a rule, active = well fitted curve in the direction sought with a large enough effect; inconclusive = small, poorly fitted or top-dose-only effect, or another doubt; inactive = no such curve, though single readings can be large; an effect the other way counts as inactive or inconclusive.
SMILES,TDP1 cell noCPT,VP16 counter,ELG1 DNA repair,TDP1 cell CPT,RORgamma inh,IL-1B inflam inh
COc1ccccc1Cn1c(C)c(C(=O)NCc2cccc(C)c2)sc1=O,i,nt,nt,?,nt,?
CN(CCc1ccccc1)C(CCc1ccccc1)C(=O)Nc1ccc2c(c1)OCCO2 (stereo unspecified),?,nt,nt,?,nt,i
Cc1cc(NC(=O)c2coc(=O)c(Br)c2)ccc1C(C)C,1.8µM,i,?,0.52µM,i,nt
Cc1csc(N/N=C/c2ccc(O)c([N+](=O)[O-])c2)n1,25.9µM,?,?,18.4µM,i,i
CC(=O)c1cccc(NC(=O)CCNC(=O)c2ccccc2Cl)c1,?,i,i,i,i,i
O=C(COc1ccc(Cl)cc1)OCc1cc(=O)n2nc(-c3cccs3)sc2n1,i,nt,nt,i,nt,nt
O=C(CSc1ccccn1)Nc1ccc2[nH]c(=O)[nH]c2c1,i,nt,?,i,nt,i
Cc1cccc(-n2c(SCC(=O)Nc3ccc(C)c(C)c3)nc3n[nH]c(C)c3c2=N)c1,7.3µM,nt,nt,10µM,nt,nt
Cc1ccsc1/C=N/NC(=O)c1nnn(-c2nonc2N)c1-c1ccc2c(c1)OCO2,i,?,?,?,10µM,-52
COc1cccc(C2c3cc4c(cc3OC(N3CCOCC3)C2C)OCO4)c1O (stereo unspecified),8.2µM,nt,nt,i,nt,i
Cc1cc(SCC(=O)N2CCCC2=O)nc2ccccc12,i,nt,i,i,nt,i
CC1(C)CC[C@]2(C(=O)O)CC[C@]3(C)C(=CCC4[C@@]5(C)CC[C@H](O)C(C)(C)[C@@H]5CC[C@]43C)C2C1 (stereo partly specified),i,i,nt,i,i,nt
C[N+]1(CC(O)c2ccccc2)CCCCCC1 (stereo unspecified),i,i,i,i,i,i
Cc1ccc(CN2CCN(C(=O)/C=C/[C@H]3O[C@@H](n4cc(C)c(=O)[nH]c4=O)C[C@@H]3O)CC2)cc1,i,nt,nt,i,nt,i
COc1ccc(NC(=O)C[C@H]2C(=O)N(c3ccc(Br)cc3)C[C@@H]2c2ccc(OC)cc2)cc1,21µM,nt,nt,?,nt,i
COc1ccc(Nc2nc(C(=O)NCc3ccco3)cs2)cc1,?,i,?,23µM,?,i
COc1cccc(NC(=O)CSc2nc3c(sc4ccccc43)c(=O)n2CCCN2CCCC2)c1,10µM,i,i,?,i,?
O=C(Cc1cnn(-c2ccccc2)c1)c1ccc(O)c(O)c1O,?,i,?,20.6µM,i,i
O=C(c1ccc(Nc2nc3ccccc3n3nnnc23)cc1)N1CCN(c2ccc(F)cc2)CC1,9.2µM,nt,nt,10.3µM,nt,nt
O=C(O)c1ccc(-n2nnnc2SCc2ccccc2Br)cc1,i,i,i,i,i,i
COc1ccc(NC(=O)c2c(C)oc3ccc(O)c(CN4CCCCCC4)c23)cc1,23.1µM,nt,nt,20.6µM,nt,nt
O=C(NCc1cccc(C(F)(F)F)c1)C1C(=O)Nc2ccccc2C(=O)N1Cc1ccccc1 (stereo unspecified),?,nt,nt,?,nt,i
COc1cc(C2C(C#N)=C(N)N(Nc3ccccc3)C3=C2C(=O)CC(C)(C)C3)ccc1OCc1ccccc1 (stereo unspecified),21µM,i,?,?,?,?
COc1cc(NC(=O)c2cccnc2)ccc1NC(=O)c1ccccc1Cl,?,i,i,i,?,-66
Cc1ccc(NC(=O)CCC(=O)NNC(=O)c2ccccc2)c(C)c1,i,i,i,i,i,i
SMILES,TDP1 cell noCPT,VP16 counter,ELG1 DNA repair,TDP1 cell CPT,RORgamma inh,IL-1B inflam inh
C=CC(=O)Nc1ccc(CN2C(=O)N(c3c(Cl)c(OC)cc(OC)c3Cl)Cc3cnc(NCCCCN(CC)CC)nc32)cc1,13µM,nt,i,12µM,nt,-67
CN(C(=O)COC(=O)/C=C/c1ccc2ccccc2n1)C1CCS(=O)(=O)C1 (stereo unspecified),?,i,?,?,i,-106
COc1cc(=O)n2c(c1C(=O)N(C)Cc1nonc1C)CCN(Cc1ccccc1F)CC2,i,nt,nt,i[9.04 µM],nt,nt
Cc1nnsc1C(=O)NC1CCCc2c1cnn2-c1cc(F)cc(F)c1 (stereo unspecified),i,i,?,i,i,i
C=CCn1c(SC(C)C(=O)c2c(N)n(C)c(=O)n(C)c2=O)nnc1-c1ccoc1C (stereo unspecified),i,nt,i,i,nt,i
Cc1cc(=O)n(CC(=O)O)c2ccccc12,i,i,?,i,i,i
c1ccc(Oc2ccc(-c3ccnc4nc(N5CCOCC5)nn34)cc2)cc1,16µM,i[10 µM],18µM,15µM,?,-68
COC(=O)c1ccc(NC(=O)c2c(NCc3cccc(F)c3)sc3c2CCCC3)cc1,16µM,nt,nt,21µM,nt,nt
Cc1ccccc1-c1nnc(C2CCN(S(=O)(=O)c3ccc(Cl)cc3)CC2)o1,3.7µM,nt,nt,5.8µM,nt,nt
COc1cccc(C2C3=C(CC(C)(C)CC3=O)Nc3cc(OC)c(OC)cc32)c1 (stereo unspecified),i,i,i,i,i,i
CC[C@@H](C)[C@@H]1CN([C@@H](CN2CCC[C@H]2CN2C(N)=NC[C@H]2CC(C)C)C(C)C)C(=N)N1CCCC1CCCC1,?,nt,i,?,nt,?
Cc1nnc(C)c2c(C)n(-c3cccc4cccnc34)c(C)c12,nt,i,i,nt,i,nt
CC(OC(=O)C1=COCCO1)C(=O)Nc1ccc(Oc2ccccc2)cc1 (stereo unspecified),?,i,i,13µM,?,i
CCCOc1ccc2c(=O)c(-c3cc(C(=O)OC)oc3C)c(C)oc2c1,18µM,i,?,13µM,i,?
COc1ccc(C(CNC(=O)c2ccc(OCc3c(C)noc3C)cc2)N2CCCC2)cc1 (stereo unspecified),i,nt,i,i,nt,i
S=C1SCN(Cc2ccccn2)CN1Cc1ccco1,5.8µM,i,i,6.5µM,?,i
Cn1c(COc2ccccc2)nnc1SCC(=O)Nc1nnc(C2CC2)s1,?,nt,nt,i,nt,i
COc1ccc(NC(=O)COC(=O)C2CCC(C(C)(C)C)CC2)c([N+](=O)[O-])c1 (stereo unspecified),?,i,i,?,i,i
COc1cccc(/C=C2/SC(=S)N(CC(=O)Nc3nnc(C)s3)C2=O)c1,i,i,i,?,i,i
COc1cccc(-c2cc(C(=O)NCCc3ccc(OC)c(OC)c3)no2)c1,i,nt,nt,i,nt,nt
CC1=C(c2ccc(Cl)cc2)S(=O)(=O)N=C1N1CCN(c2cccc(C)c2)C(C)C1 (stereo unspecified),5.2µM,nt,nt,5.2µM,nt,nt
Oc1ccc(Br)cc1-c1cc(-c2ccc(Cl)cc2)n[nH]1,?,?,?,21µM,?,i
Cc1ccc(S(=O)(=O)N2CCCc3cc(NC(=O)c4c(F)cccc4F)ccc32)cc1,?,i,23µM,?,i,?
